Laboratory results: PubChem BioAssay
Calls of active or inactive are those of the source.

Assays:
[1] = binders of probe aFSTL3 on microarray, primary screen, stem cell growth factor project, biochemical, small-molecule microarray, fluorescence 635/667 (AID 1064); details: higher = more signal;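 note: measures binding of the biotinylated anti-FSTL3 antibody to printed compounds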
[2] = binders from COS7 lysate, DM2A8 probe, primary screen, torsin A project, cell lysate, small-molecule microarray, fluorescence 635/667 (AID 1065); details: higher = more signal, COS7 lysate expressing mutant human TOR1A
[3] = binders of probe aFGF2 on microarray, primary screen, stem cell growth factor project, biochemical, small-molecule microarray, fluorescence 635/667 (AID 1067); details: higher = more signal;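 note: measures binding of biotinylated aFGF2 protein to printed compounds on slides; z-score merges feature fluorescence and signal-to-noise across triplicate slides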
[4] = binders of probe aFGF10 on microarray, primary screen, stem cell growth factor project, biochemical, small-molecule microarray, fluorescence 635/667 (AID 1071); details: higher = more signal;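 note: score merges 667 nm spot intensity and signal to noise from triplicate slides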
[5] = target: Neurogenic locus notch homolog protein 2 (Homo sapiens) (UniProt Q04721); assay: Notch2 binders on small-molecule microarrays, primary screen, biochemical, small-molecule microarray, 635 nm fluorescence, stem cell growth factors (AID 1073); details: Notch2 binding, higher = more signal
[6] = target: Pro-neuregulin-1, membrane-bound isoform (Homo sapiens) (UniProt Q02297); assay: NRG1 binders on small-molecule microarrays, primary screen, psychiatric disease protein project, biochemical, small-molecule microarray, fluorescence 635/667 (AID 1075); details: NRG1 binding, 635 nm fluorescence, higher = more signal;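 note: score combines 667 nm spot fluorescence with signal to noise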
[7] = system: Neuregulin-1 EGF-like domain; assay: binders of neuregulin-1 EGF-like domain, primary screen, biochemical, small-molecule microarray, 635 nm fluorescence (AID 1081); details: small-molecule microarray binding, higher = more signal;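 note: binding of the protein to compounds printed on small-molecule microarray slides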
[8] = FRG1 promoter luciferase signal modulators, primary screen, FRG1 inhibition for FSHD, cell-based, C2C12 myotubes, firefly/Renilla luciferase, luminescence (AID 1084); details: higher = more signal, called active from +8 up or from −8 down
[9] = binders of probe aFST on microarray, primary screen, stem cell growth factor project, biochemical, small-molecule microarray, fluorescence 635/667 (AID 1086); details: higher = more signal;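 note: score merges 667 nm fluorescence with signal-to-noise of each printed compound spot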
[10] = binders of probe aHhip on microarray, primary screen, stem cell growth factor project, biochemical, small-molecule microarray, fluorescence 635/667 (AID 1087); details: higher = more signal;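 note: score merges spot fluorescence at 667nm with spot signal to noise ratio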
[11] = system: PRMT1 (protein arginine N-methyltransferase 1); assay: PRMT1 binders on small-molecule microarrays, primary screen, biochemical, small-molecule microarray, 635 nm fluorescence (AID 1088); details: small-molecule microarray binding, higher = more signal;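 note: binding of Prmt1 protein to compounds spotted on small-molecule microarray slides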
[12] = yeast growth modulation, basal conditions, primary screen, YJM789 clinical isolate, OD600, 24 h (AID 1089);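 note: growth of clinical yeast isolate S. cerevisiae YJM 789 seeded 1000 cells per well; test concentration not given here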; details: S. cerevisiae YJM789 growth, higher = more signal, called active from +8 up or from −8 down
[13] = fission yeast growth modulation, primary screen, strain 972, OD600, 24 h, no modulator (AID 1090);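 note: basal condition with compound alone and no growth modifier present; test concentration not given here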; details: S. pombe 972 growth, higher = more signal, called active from +8 up or from −8 down
[14] = S. cerevisiae growth modulation with rapamycin, primary screen, strain BY4716, OD600, 96 h (AID 1091); details: higher = more signal, called active from +8 up or from −8 down; note: test concentration not given here
[15] = target: Torsin-1A-interacting protein 2 (Homo sapiens) (UniProt Q8NFQ8); assay: LULL1 binders on small-molecule microarray, primary screen, cell lysate, human LULL1 lysate, 635/667 nm fluorescence (AID 1092); details: hLULL1 lysate binding, 635 nm fluorescence, higher = more signal;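 note: probe is lysate of COS7 cells overexpressing human LULL1; score merges per-feature 667 nm fluorescence with signal-to-noise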
[16] = E. coli growth modulation, two-sided OD650, primary screen, E. coli filamentation project, strain DRC41, 24 h (AID 1093); details: OD650, 24 h, higher = more signal, called active from +8 up or from −8 down;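 note: MC1000 strain lacking acrAB efflux and sulA so SOS filamentation is blocked; test concentration not given here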
[17] = small-molecule microarray binders of probe aLefty2, primary screen, biochemical, biotinylated probe, 635/667 nm fluorescence (AID 1094); details: higher = more signal;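 note: score merges spot fluorescence near 667 nm with spot signal-to-noise ratio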
[18] = system: Noggin (protein binding on small-molecule microarray); assay: Noggin binders on small-molecule microarray, primary screen, biochemical, 635/667 nm fluorescence (AID 1095); details: 635 nm fluorescence, higher = more signal;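 note: score merges 667 nm feature fluorescence with signal to noise over triplicate slides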
[19] = target: Neurogenic locus notch homolog protein 3 (Homo sapiens) (UniProt Q9UM47); assay: NOTCH3 binders on small-molecule microarray, primary screen, biochemical, 635/667 nm fluorescence (AID 1096); details: NOTCH3 binding, 635 nm fluorescence, higher = more signal
[20] = small-molecule microarray binders of probe aEGFR, primary screen, biochemical, biotinylated probe, 635/667 nm fluorescence (AID 1097); details: higher = more signal;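 note: probe is a biotinylated anti-EGFR antibody binding compounds printed on slides; score combines fluorescence near 667 nm and signal to noise of each spot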

Chain of Neurogenic locus notch homolog protein 3 (Homo sapiens) (Q9UM47 whole entry, looked up): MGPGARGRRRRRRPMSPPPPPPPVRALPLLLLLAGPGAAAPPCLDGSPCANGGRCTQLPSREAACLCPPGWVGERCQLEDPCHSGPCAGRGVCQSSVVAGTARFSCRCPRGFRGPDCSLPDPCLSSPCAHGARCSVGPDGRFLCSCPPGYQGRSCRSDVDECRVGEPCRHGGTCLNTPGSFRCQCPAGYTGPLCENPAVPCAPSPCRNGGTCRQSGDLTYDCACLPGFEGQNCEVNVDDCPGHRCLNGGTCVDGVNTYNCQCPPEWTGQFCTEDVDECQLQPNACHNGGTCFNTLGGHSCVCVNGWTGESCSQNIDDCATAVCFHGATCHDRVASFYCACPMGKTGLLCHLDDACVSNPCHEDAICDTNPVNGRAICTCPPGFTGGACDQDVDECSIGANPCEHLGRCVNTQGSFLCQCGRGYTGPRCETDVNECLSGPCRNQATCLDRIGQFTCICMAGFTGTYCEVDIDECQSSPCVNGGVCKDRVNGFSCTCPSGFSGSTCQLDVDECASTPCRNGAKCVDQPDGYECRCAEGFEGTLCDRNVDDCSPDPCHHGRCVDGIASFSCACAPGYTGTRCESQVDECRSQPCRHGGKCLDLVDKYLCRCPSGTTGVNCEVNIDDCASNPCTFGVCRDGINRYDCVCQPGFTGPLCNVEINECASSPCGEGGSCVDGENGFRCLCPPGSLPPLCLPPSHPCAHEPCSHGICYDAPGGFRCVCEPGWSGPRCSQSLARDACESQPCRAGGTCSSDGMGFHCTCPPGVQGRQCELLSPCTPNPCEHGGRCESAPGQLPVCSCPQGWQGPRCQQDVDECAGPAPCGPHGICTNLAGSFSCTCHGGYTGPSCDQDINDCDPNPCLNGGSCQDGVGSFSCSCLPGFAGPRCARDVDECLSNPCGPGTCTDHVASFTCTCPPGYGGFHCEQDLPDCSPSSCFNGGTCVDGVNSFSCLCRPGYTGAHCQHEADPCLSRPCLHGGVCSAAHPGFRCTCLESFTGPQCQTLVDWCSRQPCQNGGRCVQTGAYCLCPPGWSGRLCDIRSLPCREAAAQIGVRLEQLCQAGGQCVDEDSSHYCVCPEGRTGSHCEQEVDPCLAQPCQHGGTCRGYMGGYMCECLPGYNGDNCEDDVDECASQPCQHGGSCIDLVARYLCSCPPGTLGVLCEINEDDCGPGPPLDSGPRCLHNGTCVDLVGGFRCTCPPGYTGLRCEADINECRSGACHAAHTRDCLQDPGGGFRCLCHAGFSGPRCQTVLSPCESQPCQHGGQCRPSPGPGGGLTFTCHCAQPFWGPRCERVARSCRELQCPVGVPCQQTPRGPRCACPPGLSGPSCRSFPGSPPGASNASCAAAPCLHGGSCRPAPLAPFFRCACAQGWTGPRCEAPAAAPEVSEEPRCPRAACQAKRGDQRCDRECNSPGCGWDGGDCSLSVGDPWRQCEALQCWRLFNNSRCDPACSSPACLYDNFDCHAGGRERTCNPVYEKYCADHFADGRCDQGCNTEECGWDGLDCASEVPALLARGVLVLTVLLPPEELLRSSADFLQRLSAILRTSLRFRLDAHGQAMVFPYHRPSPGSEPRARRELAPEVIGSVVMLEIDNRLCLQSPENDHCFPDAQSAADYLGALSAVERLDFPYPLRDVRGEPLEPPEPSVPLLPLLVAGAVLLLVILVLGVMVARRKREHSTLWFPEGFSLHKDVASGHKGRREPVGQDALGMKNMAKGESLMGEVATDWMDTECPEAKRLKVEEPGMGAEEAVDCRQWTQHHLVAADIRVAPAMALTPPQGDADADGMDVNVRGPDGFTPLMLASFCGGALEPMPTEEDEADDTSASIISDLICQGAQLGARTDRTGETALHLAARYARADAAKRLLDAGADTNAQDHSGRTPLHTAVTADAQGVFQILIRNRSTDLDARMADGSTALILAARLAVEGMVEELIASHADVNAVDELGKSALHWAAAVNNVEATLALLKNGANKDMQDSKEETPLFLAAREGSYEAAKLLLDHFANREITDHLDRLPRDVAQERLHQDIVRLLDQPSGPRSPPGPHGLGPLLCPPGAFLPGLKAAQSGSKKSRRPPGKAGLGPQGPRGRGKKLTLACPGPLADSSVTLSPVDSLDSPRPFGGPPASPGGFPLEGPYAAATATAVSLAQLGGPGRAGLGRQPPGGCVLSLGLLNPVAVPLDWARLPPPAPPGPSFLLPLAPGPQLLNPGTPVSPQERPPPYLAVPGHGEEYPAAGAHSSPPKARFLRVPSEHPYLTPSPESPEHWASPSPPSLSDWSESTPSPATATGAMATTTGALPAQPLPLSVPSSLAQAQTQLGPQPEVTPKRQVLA
Chain of Neurogenic locus notch homolog protein 2 (Homo sapiens) (Q04721 whole entry, looked up, canonical isoform): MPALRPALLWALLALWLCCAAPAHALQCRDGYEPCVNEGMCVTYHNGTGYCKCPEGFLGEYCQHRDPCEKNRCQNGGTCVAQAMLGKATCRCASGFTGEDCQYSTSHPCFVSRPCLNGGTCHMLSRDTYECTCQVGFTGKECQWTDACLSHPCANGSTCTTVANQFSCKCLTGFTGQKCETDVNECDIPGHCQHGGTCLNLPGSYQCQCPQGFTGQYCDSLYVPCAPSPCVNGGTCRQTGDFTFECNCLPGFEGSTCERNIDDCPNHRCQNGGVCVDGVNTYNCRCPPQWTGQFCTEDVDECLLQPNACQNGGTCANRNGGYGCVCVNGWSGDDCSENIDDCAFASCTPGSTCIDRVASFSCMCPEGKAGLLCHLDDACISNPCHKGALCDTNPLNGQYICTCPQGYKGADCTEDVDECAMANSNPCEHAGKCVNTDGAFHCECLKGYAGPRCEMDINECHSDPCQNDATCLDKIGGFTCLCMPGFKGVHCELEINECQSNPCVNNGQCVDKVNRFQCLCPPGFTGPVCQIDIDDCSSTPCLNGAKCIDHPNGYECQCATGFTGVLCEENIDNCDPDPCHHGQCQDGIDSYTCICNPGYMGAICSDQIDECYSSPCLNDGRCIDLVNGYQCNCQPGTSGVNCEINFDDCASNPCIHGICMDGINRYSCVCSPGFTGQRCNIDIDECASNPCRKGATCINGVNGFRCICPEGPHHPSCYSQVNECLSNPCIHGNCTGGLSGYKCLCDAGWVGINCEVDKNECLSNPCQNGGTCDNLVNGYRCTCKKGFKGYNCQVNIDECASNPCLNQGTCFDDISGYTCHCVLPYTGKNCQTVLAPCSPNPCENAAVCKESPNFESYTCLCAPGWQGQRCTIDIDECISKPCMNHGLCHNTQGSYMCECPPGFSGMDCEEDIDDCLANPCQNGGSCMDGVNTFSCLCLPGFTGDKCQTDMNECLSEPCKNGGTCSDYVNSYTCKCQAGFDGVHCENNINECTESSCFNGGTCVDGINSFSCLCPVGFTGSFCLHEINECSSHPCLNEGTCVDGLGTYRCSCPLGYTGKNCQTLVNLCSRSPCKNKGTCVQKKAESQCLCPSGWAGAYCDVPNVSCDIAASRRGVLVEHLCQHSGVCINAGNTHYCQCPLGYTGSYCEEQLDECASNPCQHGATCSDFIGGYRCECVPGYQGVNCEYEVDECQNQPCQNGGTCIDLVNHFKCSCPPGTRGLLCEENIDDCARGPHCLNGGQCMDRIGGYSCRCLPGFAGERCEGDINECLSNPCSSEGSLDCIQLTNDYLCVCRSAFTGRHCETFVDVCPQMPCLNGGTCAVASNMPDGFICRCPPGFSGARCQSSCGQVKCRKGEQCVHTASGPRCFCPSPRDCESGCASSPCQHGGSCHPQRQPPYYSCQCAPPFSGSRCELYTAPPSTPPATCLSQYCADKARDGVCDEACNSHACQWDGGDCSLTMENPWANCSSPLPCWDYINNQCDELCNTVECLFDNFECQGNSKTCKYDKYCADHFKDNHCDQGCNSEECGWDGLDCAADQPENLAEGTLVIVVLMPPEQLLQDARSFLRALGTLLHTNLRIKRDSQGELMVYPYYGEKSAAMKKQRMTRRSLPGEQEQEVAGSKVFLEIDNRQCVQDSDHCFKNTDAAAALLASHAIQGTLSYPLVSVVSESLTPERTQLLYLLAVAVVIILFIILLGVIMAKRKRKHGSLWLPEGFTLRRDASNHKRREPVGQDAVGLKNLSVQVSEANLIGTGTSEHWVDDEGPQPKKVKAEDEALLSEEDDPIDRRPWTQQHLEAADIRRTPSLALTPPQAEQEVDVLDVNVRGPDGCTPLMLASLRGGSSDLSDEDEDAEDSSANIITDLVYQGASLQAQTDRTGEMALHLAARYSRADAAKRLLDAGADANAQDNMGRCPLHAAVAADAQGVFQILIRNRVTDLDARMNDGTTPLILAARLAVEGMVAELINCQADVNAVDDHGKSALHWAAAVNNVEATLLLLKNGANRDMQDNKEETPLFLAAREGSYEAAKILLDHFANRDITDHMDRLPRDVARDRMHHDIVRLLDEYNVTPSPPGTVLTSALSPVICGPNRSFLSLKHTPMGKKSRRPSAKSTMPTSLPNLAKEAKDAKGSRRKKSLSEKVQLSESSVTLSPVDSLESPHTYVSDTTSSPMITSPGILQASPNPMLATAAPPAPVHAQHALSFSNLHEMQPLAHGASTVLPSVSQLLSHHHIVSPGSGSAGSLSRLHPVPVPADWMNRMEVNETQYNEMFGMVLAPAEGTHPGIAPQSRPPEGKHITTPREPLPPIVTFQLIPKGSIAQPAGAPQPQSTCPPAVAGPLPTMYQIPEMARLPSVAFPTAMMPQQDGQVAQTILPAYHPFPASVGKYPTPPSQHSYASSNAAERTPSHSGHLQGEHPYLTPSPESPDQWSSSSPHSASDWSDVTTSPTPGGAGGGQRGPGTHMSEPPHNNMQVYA

Structure (SMILES) | composite z-score [1] | composite z-score [2] | composite z-score [3] | composite z-score [4] | composite z-score [5] | composite z-score [6] | composite z-score [7] | z-score [8] | composite z-score [9] | composite z-score [10] | composite z-score [11] | z-score [12] | z-score [13] | z-score [14] | composite z-score [15] | z-score [16] | composite z-score [17] | composite z-score [18] | composite z-score [19] | composite z-score [20]
CO[C@@H](C1CCCCC1)[C@@H](C)[C@H](OCc1cccc(Br)c1)[C@@H](C)CO | -0.284 | -0.0003 | -0.0909 | 0.179 | -0.0552 | -0.194 | -0.511 | 2.57 (inactive) | 0.306 | -0.0173 | 0.0812 | -0.407 (inactive) | -16.4 (active) | -1.11 (inactive) | 0.366 | 0.114 (inactive) | -0.181 | 0.307 | 0.322 | -0.0549
COc1ccc(OC[C@@H](CO)OC)cc1 | -0.306 | 0.415 | -0.0512 | 0.3 | 0.0354 | -0.156 | -0.0824 | 0.759 (inactive) | 0.0746 | -0.0994 | -0.601 | -0.368 (inactive) | -0.199 (inactive) | -0.302 (inactive) | -0.0777 | 0.418 (inactive) | -0.185 | 0.802 | -0.176 | -0.0381
CC(C)=CCCC(C)=CCON=C1[C@H]2CCn3c(=O)n(-c4ccccc4)c(=O)n3[C@H]2[C@H](O)[C@@H]2O[C@H]12 | -0.279 | 0.207 | 0.0243 | 0.0859 | 0.934 | 0.634 | 0.994 | -1.52 (inactive) | 0.516 | -0.0645 | 1.56 | -0.504 (inactive) | -5.66 (inactive) | -0.784 (inactive) | 2.36 | -1.1 (inactive) | 0.207 | 0.59 | 1.07 | -0.0211
C[C@H]1CC[C@H]2C(=O)N[C@H](Cc3ccccc3)C(=O)N2[C@@H]1c1ccccc1 | -0.335 | 0.524 | -0.0893 | 0.412 | 0.301 | -0.717 | 0.366 | 1.33 (inactive) | 0.0175 | -0.13 | -0.0481 | 0.492 (inactive) | 0.0432 (inactive) | -0.489 (inactive) | 0.217 | 0.805 (inactive) | -0.17 | 0.413 | -0.304 | -0.0794
O=C1[C@H]2[C@H]3[C@H](O)[C@H](O)CC(=NOC[C@@H](O)COCc4ccco4)[C@@H]3CC[C@H]2C(=O)N1c1cccc(Oc2ccccc2)c1 | -0.424 | -0.78 | -0.172 | -0.177 | -1.08 | -0.628 | -0.554 | -0.0105 (inactive) | -0.465 | -0.179 | -0.76 | 0.321 (inactive) | -0.512 (inactive) | -0.86 (inactive) | -0.75 | 0.0129 (inactive) | 0.0474 | 0.0054 | -0.487 | -0.156
CO[C@@H]1COC(=O)[C@H](COCc2ccccc2)NC(=O)CC=C[C@@H](C)[C@H](OC)COC(=O)[C@@H](C)NC(=O)CC=C[C@H]1C | -0.459 | 1.36 | -0.191 | -0.632 | -0.45 | -0.637 | -0.826 | 0.696 (inactive) | -0.0711 | 0.0139 | 1.39 | 0.203 (inactive) | -0.536 (inactive) | 0.55 (inactive) | -1.07 | 1.52 (inactive) | -0.147 | 1.16 | -0.0488 | -0.166
CCc1cc2c(nc1CC)CCN(CCC(C)=NOC[C@@H](C)[C@H](OCc1ccccc1)C(C)C)C2 | -0.251 | -0.176 | -0.226 | -1.25 | -1.17 | -0.769 | -0.47 | -0.856 (inactive) | -1.36 | -0.132 | 0.0757 | -2.41 (inactive) | -4.16 (inactive) | -1.32 (inactive) | 0.198 | -0.966 (inactive) | -0.224 | -0.249 | -1.38 | -0.25
COc1ccc(O[C@H]2C=C[C@@H](c3ccccc3)O[C@@H]2CO)cc1 | -0.176 | -0.15 | -0.121 | 0.291 | -0.359 | -0.224 | -0.134 | 0.403 (inactive) | -0.221 | 0.0458 | 0.018 | 0.711 (inactive) | -1.27 (inactive) | -1.02 (inactive) | 0.0141 | 0.299 (inactive) | -0.0603 | 0.14 | 0.0607 | -0.0146
CSCC[C@@H]1NC(=O)CC=C[C@@H](C)COC(=O)[C@H](C)COC1=O | -1.1 | 2.81 | -0.355 | -1.11 | -0.979 | -1.94 | -0.169 | -1.13 (inactive) | -0.242 | 0.487 | 1.53 | -2.12 (inactive) | -1.99 (inactive) | -0.894 (inactive) | -0.265 | 0.453 (inactive) | -0.295 | 2.11 | 0.883 | 0.702
CCOC(=O)CCN1C(=O)[C@H]2[C@H]3[C@H](O)[C@H](O)CC(=NNC(=O)OCc4ccc(OC)cc4)[C@H]3CC[C@H]2C1=O | -0.41 | 0.339 | -0.116 | 0.155 | 0.68 | 0.0204 | 0.0944 | -0.971 (inactive) | 0.245 | -0.329 | 0.271 | 0.0811 (inactive) | -0.257 (inactive) | -0.577 (inactive) | 0.282 | -0.31 (inactive) | 0.0108 | 0.335 | 0.316 | 0.0289
